{"source": "the supplement of paper PMC3334620", "note": "In all, about 33,000 sequences were measured (“E-score (-0.5 to 0.5)”: median about -0.021, highest 2% from about 0.32 on). The sample holds the highest values, similar sequences and a random draw of the others, so the mix is not that of the screen."}
{"biological_target": "T1, Zap1 (UniProt P47043)", "T1 sequence": "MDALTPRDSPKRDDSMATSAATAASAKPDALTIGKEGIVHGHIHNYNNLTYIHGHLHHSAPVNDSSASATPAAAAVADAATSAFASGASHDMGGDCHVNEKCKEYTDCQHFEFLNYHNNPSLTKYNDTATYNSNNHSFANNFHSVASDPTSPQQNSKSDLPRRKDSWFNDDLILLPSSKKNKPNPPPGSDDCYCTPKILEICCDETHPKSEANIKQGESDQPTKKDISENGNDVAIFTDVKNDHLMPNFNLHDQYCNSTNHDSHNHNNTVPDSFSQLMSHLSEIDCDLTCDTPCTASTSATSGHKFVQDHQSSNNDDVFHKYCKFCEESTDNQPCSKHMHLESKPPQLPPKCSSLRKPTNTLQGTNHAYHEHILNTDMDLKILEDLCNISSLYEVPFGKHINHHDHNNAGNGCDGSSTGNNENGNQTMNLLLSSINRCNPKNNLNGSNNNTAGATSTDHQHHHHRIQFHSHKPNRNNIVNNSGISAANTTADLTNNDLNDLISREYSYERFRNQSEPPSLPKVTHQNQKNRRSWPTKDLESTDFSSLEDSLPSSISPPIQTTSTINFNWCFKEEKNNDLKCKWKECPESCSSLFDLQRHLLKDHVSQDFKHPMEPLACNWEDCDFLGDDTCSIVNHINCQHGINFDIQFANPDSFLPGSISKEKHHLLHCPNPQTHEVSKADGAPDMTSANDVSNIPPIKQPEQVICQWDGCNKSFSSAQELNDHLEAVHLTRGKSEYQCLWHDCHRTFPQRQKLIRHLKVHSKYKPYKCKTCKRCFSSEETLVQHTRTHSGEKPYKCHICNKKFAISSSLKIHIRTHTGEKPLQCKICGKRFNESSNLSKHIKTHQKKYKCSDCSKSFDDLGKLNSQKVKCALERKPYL", "assay": "PBM E-score (8-mer binding enrichment) (E-score (-0.5 to 0.5)); higher = stronger / more preferred TF binding", "details": "protein concentration: 200 nM; construct: GST-full length", "procedure": "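Universal 'all 10-mer' protein binding microarrays (Agilent AMADID 015681) probed with GST-tagged S. cerevisiae TFs (full-length or DBD) made by in vitro transcription/translation (PURExpress), about 100-200 nM. Bound TF was detected with fluorescent anti-GST. Each ungapped 8-mer (which stands for itself and its reverse complement) is scored by the PBM enrichment score (E-score), a modified Wilcoxon-Mann-Whitney statistic from -0.5 to +0.5, computed with the Universal PBM Analysis Suite. Scale: above 0.35 generally sequence-specific binding.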"}
{"sequence": "ACGGTTAT", "PBM E-score": 0.414}
{"sequence": "ATGGTACA", "PBM E-score": 0.08}
{"sequence": "ATGGGCGG", "PBM E-score": -0.125}
{"sequence": "CTTTGCGC", "PBM E-score": -0.0424}
{"sequence": "ACCCTACA", "PBM E-score": 0.419}
{"sequence": "GGGTAACC", "PBM E-score": 0.46}
{"sequence": "AATGACCG", "PBM E-score": 0.216}
{"sequence": "GTTATTTA", "PBM E-score": 0.325}
{"sequence": "AGGAACCC", "PBM E-score": 0.104}
{"sequence": "AACACAGT", "PBM E-score": -0.00444}
{"sequence": "CATAGATG", "PBM E-score": -0.173}
{"sequence": "ATGGGGTA", "PBM E-score": 0.326}
{"sequence": "CGTAATCA", "PBM E-score": 0.196}
{"sequence": "TACCACAA", "PBM E-score": 0.359}
{"sequence": "ATGGTTAC", "PBM E-score": 0.471}
{"sequence": "AGTACCAC", "PBM E-score": 0.208}
{"sequence": "AGTAACTC", "PBM E-score": -0.0584}
{"sequence": "AGTCATTA", "PBM E-score": -0.17}
{"sequence": "ACTCGCAA", "PBM E-score": 0.0584}
{"sequence": "ATAGGTTA", "PBM E-score": 0.46}
{"sequence": "CAAGACTC", "PBM E-score": -0.0977}
{"sequence": "CGTTATCA", "PBM E-score": 0.0155}
{"sequence": "AGATACCG", "PBM E-score": 0.0651}
{"sequence": "AGGGGGTG", "PBM E-score": -0.204}
{"sequence": "AAGTTATG", "PBM E-score": 0.181}
{"sequence": "AACCTATG", "PBM E-score": 0.258}
{"sequence": "AGGTTAAC", "PBM E-score": 0.405}
{"sequence": "CAATGAGC", "PBM E-score": -0.126}
{"sequence": "CCCATAAA", "PBM E-score": 0.161}
{"sequence": "ACCACCCA", "PBM E-score": 0.252}
{"sequence": "ACACTGGC", "PBM E-score": -0.0599}
{"sequence": "CCTTAAGG", "PBM E-score": 0.411}
{"sequence": "CTAGCGAA", "PBM E-score": -0.221}
{"sequence": "CGTAGTTA", "PBM E-score": 0.177}
{"sequence": "ACAAAAGC", "PBM E-score": -0.0458}
{"sequence": "AGCAACAG", "PBM E-score": -0.195}
{"sequence": "GGCAGACC", "PBM E-score": -0.192}
{"sequence": "CCTTGGTC", "PBM E-score": 0.0233}
{"sequence": "ATGAGCAT", "PBM E-score": 0.049}
{"sequence": "ATGGTAAT", "PBM E-score": 0.239}
{"sequence": "AGGGTTCG", "PBM E-score": 0.0919}
{"sequence": "CACCCCTG", "PBM E-score": -0.0914}
{"sequence": "GTATAGCA", "PBM E-score": -0.104}
{"sequence": "ACCATAAC", "PBM E-score": 0.399}
{"sequence": "CTACCGCA", "PBM E-score": 0.00616}
{"sequence": "AGCAACCC", "PBM E-score": 0.239}
{"sequence": "GTGGTTAA", "PBM E-score": 0.406}
{"sequence": "AGATCGCA", "PBM E-score": -0.127}
{"sequence": "CCCAAAGG", "PBM E-score": 0.23}
{"sequence": "GCCCTGAA", "PBM E-score": 0.0835}
{"sequence": "CATAAACG", "PBM E-score": 0.0839}
{"sequence": "CACCTAAA", "PBM E-score": 0.191}
{"sequence": "AACCACTC", "PBM E-score": 0.289}
{"sequence": "CTACTGTA", "PBM E-score": -0.0171}
{"sequence": "AACCTTGT", "PBM E-score": 0.229}
{"sequence": "CGGAACCG", "PBM E-score": 0.169}
{"sequence": "GCGTACCC", "PBM E-score": 0.106}
{"sequence": "AACCTAAA", "PBM E-score": 0.356}
{"sequence": "TAAAGGTA", "PBM E-score": 0.34}
{"sequence": "ATCCCTAG", "PBM E-score": 0.0856}
{"sequence": "AACCTAAT", "PBM E-score": 0.204}
{"sequence": "AGCGTTAG", "PBM E-score": -0.147}
{"sequence": "AAACTTCA", "PBM E-score": 0.00932}
{"sequence": "TCCCTAAA", "PBM E-score": -0.0128}
{"sequence": "TAACCTCA", "PBM E-score": 0.418}
{"sequence": "GGCATAGA", "PBM E-score": -0.0663}
{"sequence": "AATCAAAG", "PBM E-score": 0.0185}
{"sequence": "ATTACCTA", "PBM E-score": 0.216}
{"sequence": "TACCGATA", "PBM E-score": 0.102}
{"sequence": "CATACCCC", "PBM E-score": 0.348}
{"sequence": "AGTACTGG", "PBM E-score": -0.141}
{"sequence": "AGCAACCG", "PBM E-score": -0.0288}
{"sequence": "CCCAACCC", "PBM E-score": 0.163}
{"sequence": "AACCTTGA", "PBM E-score": 0.429}
{"sequence": "CCTCCCAG", "PBM E-score": -0.291}
{"sequence": "AGGGTAAG", "PBM E-score": 0.373}
{"sequence": "CCAGGGTC", "PBM E-score": 0.19}
{"sequence": "CGTATCCA", "PBM E-score": -0.133}
{"sequence": "CGGTTGTC", "PBM E-score": 0.279}
{"sequence": "GAAGGTGA", "PBM E-score": 0.116}
{"sequence": "GGTAGTTA", "PBM E-score": 0.339}
{"sequence": "ACCCTGCG", "PBM E-score": 0.422}
{"sequence": "ACCTGTTG", "PBM E-score": 0.265}
{"sequence": "ACAAAAAT", "PBM E-score": 0.234}
{"sequence": "ATCCCTAC", "PBM E-score": -0.023}
{"sequence": "AGCCACAG", "PBM E-score": -0.199}
{"sequence": "CCCACCCC", "PBM E-score": 0.149}
{"sequence": "CTAACCCC", "PBM E-score": 0.178}
{"sequence": "GAGGGTCA", "PBM E-score": 0.397}
